Experimental data: PubChem BioAssay (EPA / NIEHS)
Several values for one entry are separate records, joined by “and”; a condition that tells them apart may be missing. Equal values may be shown once. Inconclusive results are not listed. A structure can be active in one record and inactive in another. Activity calls are given as the source filed them. The calls were made as follows, unless noted: active = hit-call score of the fitted dose curve at least 0.9, where 1 is the maximum; inconclusive = response in the unintended direction; inactive = score below 0.9.

Key:
[1] = molecular target: Estrogen receptor (Homo sapiens) (UniProt P03372); test: OT_ERa_GFPERaERE_0120: Odyssey Thera (OT) 2-hour HeLa Transcription Induction Assay for Estrogen Receptor (AID 2283382)
Sequence of Estrogen receptor (Homo sapiens) (P03372 whole entry, looked up): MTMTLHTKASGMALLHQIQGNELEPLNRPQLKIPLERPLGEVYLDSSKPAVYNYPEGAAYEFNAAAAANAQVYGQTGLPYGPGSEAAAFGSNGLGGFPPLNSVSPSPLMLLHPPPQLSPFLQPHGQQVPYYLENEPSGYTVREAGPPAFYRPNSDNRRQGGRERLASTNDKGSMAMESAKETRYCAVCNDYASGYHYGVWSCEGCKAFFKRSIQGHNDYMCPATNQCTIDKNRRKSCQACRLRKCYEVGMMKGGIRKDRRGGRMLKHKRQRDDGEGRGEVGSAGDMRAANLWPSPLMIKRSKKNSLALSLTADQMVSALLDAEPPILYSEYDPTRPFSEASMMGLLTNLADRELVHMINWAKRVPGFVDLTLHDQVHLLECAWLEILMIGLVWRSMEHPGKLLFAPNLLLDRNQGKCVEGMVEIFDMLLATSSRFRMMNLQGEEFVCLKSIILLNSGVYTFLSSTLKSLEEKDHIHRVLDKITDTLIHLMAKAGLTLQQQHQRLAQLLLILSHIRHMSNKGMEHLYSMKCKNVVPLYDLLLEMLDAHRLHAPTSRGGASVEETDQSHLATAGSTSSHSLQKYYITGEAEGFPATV
Summary of the method: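 HeLa cells were dosed for 2 h, then GFP reporter induction was quantified by fluorescence microscopy with high-content image analysis. Gain of signal fitted against DMSO baseline.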

[2] = molecular target: Bile acid receptor (Homo sapiens) (UniProt Q96RI1); test: OT_FXR_FXRSRC1_0480: Odyssey Thera (OT) 8-hour HEK293T Protein-Complementation Assay for Farnesoid X receptor/SRC-1 Co-activator (AID 2283383)
Sequence of Bile acid receptor (Homo sapiens) (Q96RI1 whole entry, looked up, the tested form may be a part): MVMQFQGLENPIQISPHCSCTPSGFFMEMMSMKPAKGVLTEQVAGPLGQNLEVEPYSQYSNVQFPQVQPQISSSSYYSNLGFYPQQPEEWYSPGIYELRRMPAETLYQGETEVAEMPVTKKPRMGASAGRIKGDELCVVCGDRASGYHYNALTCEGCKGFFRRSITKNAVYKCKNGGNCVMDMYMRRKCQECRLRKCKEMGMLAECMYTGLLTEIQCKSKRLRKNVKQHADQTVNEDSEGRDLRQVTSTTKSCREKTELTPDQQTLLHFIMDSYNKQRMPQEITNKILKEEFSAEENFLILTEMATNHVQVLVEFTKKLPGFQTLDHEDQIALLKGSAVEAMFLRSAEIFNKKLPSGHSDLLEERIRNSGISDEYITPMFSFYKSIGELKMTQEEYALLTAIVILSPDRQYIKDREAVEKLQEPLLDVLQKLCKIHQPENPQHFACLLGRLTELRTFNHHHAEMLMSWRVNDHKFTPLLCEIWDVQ
Summary of the method: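 HEK293T protein-fragment complementation assay: FXR and SRC-1 coactivator are fused to reporter fragments, and their interaction restores a fluorescent reporter. Readout was taken 8 h after dosing, with gain of signal fit relative to DMSO.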

[3] = molecular target: Retinoic acid receptor RXR-alpha (Homo sapiens) (UniProt P19793); test: OT_NURR1_NURR1RXRa_0480: Odyssey Thera (OT) 8-hour HEK293T Protein Complementation Assay for Nurr1/retinoid X receptor (RXR) (AID 2283385)
Sequence of Retinoic acid receptor RXR-alpha (Homo sapiens) (P19793 whole entry, looked up, the tested form may be a part): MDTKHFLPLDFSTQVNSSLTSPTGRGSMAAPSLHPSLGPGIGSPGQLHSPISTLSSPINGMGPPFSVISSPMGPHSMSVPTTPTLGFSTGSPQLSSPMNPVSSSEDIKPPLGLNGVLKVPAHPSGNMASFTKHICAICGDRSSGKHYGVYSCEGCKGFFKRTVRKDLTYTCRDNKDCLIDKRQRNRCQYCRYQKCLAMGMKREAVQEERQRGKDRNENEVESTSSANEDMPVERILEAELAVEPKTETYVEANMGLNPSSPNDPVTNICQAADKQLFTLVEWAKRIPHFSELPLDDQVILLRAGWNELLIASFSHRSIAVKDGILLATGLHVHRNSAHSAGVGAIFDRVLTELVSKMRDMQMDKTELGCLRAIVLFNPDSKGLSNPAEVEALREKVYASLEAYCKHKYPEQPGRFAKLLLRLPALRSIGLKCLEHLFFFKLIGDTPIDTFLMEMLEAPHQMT
Summary of the method: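 HEK293T cells expressing Nurr1 and RXRα fused to reporter fragments (protein-fragment complementation); fluorescence measured 8 h after dosing. Gain of signal fitted relative to DMSO.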

[4] = molecular target: Retinoic acid receptor RXR-alpha (Homo sapiens) (UniProt P19793); test: OT_NURR1_NURR1RXRa_1440: Odyssey Thera (OT) 24-hour HEK293T Protein Complementation Assay for Nurr1/retinoid X receptor (RXR) (AID 2283386)
Summary of the method: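 HEK293T protein-fragment complementation of Nurr1 and RXRα fused to reporter fragments; compounds 24 h. Fluorescence gain from reconstituted reporter fitted versus DMSO.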

[5] = molecular target: Peroxisome proliferator-activated receptor gamma (Homo sapiens) (UniProt P37231); test: OT_PPARg_PPARgSRC1_0480: Odyssey Thera (OT) 8-hour Protein-Complementation Assay for Peroxisome Proliferator-activated Receptor Gamma / SRC-1 Co-activator (AID 2283387)
Sequence of Peroxisome proliferator-activated receptor gamma (Homo sapiens) (P37231 whole entry, looked up, the tested form may be a part): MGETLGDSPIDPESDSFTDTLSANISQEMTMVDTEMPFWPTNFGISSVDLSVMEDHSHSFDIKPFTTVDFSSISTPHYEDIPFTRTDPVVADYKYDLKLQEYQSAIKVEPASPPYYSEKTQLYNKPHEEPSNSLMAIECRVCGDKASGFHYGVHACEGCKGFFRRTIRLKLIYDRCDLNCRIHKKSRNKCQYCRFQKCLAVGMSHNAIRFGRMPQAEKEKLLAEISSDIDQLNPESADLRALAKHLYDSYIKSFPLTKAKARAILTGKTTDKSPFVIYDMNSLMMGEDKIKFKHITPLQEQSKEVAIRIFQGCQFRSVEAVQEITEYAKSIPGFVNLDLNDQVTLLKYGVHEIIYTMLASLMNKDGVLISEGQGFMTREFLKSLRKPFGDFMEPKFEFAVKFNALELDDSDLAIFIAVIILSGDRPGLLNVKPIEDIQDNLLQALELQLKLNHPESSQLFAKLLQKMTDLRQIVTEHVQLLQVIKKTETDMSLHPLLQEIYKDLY
Summary of the method: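 Protein-fragment complementation in HEK293T: Venus YFP halves (residues 1-158, 159-239, mutated to IFP1/IFP2) fused to PPARg/SRC-1. 8 h exposure; N/C ratio at 488 nm; DMSO negative control.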

[6] = molecular target: Peroxisome proliferator-activated receptor gamma (Homo sapiens) (UniProt P37231); test: OT_PPARg_PPARgSRC1_1440: Odyssey Thera (OT) 24-hour Protein-Complementation Assay for Peroxisome Proliferator-activated Receptor Gamma/ SRC-1 Co-activator (AID 2283388)
Summary of the method: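 HEK293T cells transiently transfected with PPARg and SRC-1 fused via (Gly4Ser)2 linker to split Venus YFP fragments (IFP1/IFP2) were dosed 24 h; fixed, Draq5-stained, imaged at 488/635 nm; nuclear/cytoplasmic fluorescence ratio scored versus DMSO baseline, gain-of-signal.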

[7] = molecular target: Bile acid receptor (Homo sapiens) (UniProt Q96RI1); test: OT_FXR_FXRSRC1_1440: Odyssey Thera (OT) 24-hour HEK293T Protein-Complementation Assay for Farnesoid X receptor/SRC-1 Co-activator (AID 2283384)
Summary of the method: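 HEK293T cells, 24 h after chemical dosing. FXR–SRC-1 coactivator interaction read as fluorescence from protein-fragment complementation of a split reporter. Gain of signal fitted against DMSO baseline.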

[8] = CEETOX_H295R_OHPREG: CeeTox H295R High-throughput Steroidogenesis Assay for OH-Pregnenolone (OHPREG) (AID 2283434; active = hit-call score of the fitted dose curve at least 0.9, where 1 is the maximum; inactive = score below 0.9); conditions: actives raise or lower the signal
Summary of the method: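 Hormone levels in spent medium were measured by tandem mass spectrometry following liquid-liquid extraction. Cells (H295R) had been forskolin-stimulated (10 uM, 48 h) before a 48 h chemical exposure at 0.1% DMSO, with activity fitted in both directions against DMSO.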

[9] = CEETOX_H295R_OHPROG: CeeTox H295R High-throughput Steroidogenesis Assay for OH-Progesterone (OHPROG) (AID 2283435; active = hit-call score of the fitted dose curve at least 0.9, where 1 is the maximum; inactive = score below 0.9;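 as to AC50: human adrenal H295R cells primed 48 h with 10 µM forskolin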); conditions: actives raise or lower the signal
Summary of the method: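 H295R adrenal cells prestimulated 48 h with 10 uM forskolin, then exposed 48 h to chemical (0.1% DMSO final). 17alpha-hydroxyprogesterone in medium quantified by HPLC-MS/MS; bidirectional fit versus DMSO, with MTT viability measured in the same wells.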

[10] = CEETOX_H295R_ANDR: CeeTox H295R High-throughput Steroidogenesis Assay for Androstenedione (ANDR) (AID 2283436; active = hit-call score of the fitted dose curve at least 0.9, where 1 is the maximum; inactive = score below 0.9); conditions: actives raise or lower the signal
Summary of the method: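 Read-out is androstenedione secreted into medium, measured by tandem mass spectrometry after liquid-liquid extraction. Cells were H295R, dosed for 48 h per modified OECD 456; activity fitted in both directions relative to DMSO.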

Measured: AC50

O=CCCCC=O
active: [2] 40.2 µM | [3] 50 µM
inactive: [1] | [4] | [5] | [6]

O=C(O)c1ccccc1-n1cc(C(=O)O)c(=O)c2cc(Nc3c(F)cc(F)cc3Cl)c(Cl)cc21
inactive: [1] | [2] | [3] | [4] | [5] | [6]

CCN(CC)C(=O)c1cc(S(=O)(=O)Cc2ccccc2)c(N2CCC(c3ccccc3)CC2)cc1N(CC)CCN(C)C
inactive: [5] | [6]
active: [1] 19 µM | [2] 4.46 µM | [3] 4.48 µM | [4] 4.48 µM

CC(C)(C)c1csc(-c2cc3cc(OCc4ccccc4CC(=O)O)ccc3o2)n1
active: [3] 2.97 µM | [4] 29.1 µM
inactive: [1] | [2] | [5] | [6]

CCCCCCCCCCCCO
inactive: [1] | [2] | [3] | [5] | [6]

OC12N=C(c3ccccc3)SC1Cc1cc(Cl)ccc12 (stereo not drawn)
active: [2] 71.7 µM | [7] 31.4 µM | [4] 30 µM
inactive: [1] | [3] | [5] | [6] | [8] | [9]

Cc1ccc2oc(CN(Cc3ccccc3)C(=O)Nc3c(F)cc(F)cc3F)c(-c3ccc(Cl)cc3)c2c1
active: [9] 4.83 µM
inactive: [1] | [2] | [5] | [6] | [8]

COc1cccc([C@H](O)C2CCN(CCc3ccc(F)cc3)CC2)c1OC
inactive: [1] | [2] | [3] | [4] | [5] | [6]
active: [8] 1.81 µM | [9] 19.7 µM

COCC(C)OCC(C)OCC(C)O (stereo not drawn)
inactive: [1] | [3] | [4] | [5] | [6]

CCN(Cc1cccc(S(=O)(=O)O)c1)c1ccc(C(=C2C=CC(=[N+](CC)Cc3cccc(S(=O)(=O)O)c3)C=C2)c2ccccc2S(=O)(=O)[O-])cc1
active: [4] 46.6 µM
inactive: [1] | [2] | [3] | [4] | [5] | [6]

O=C(OCCCCCCOC(=O)c1ccccc1)c1ccccc1
inactive: [1] | [3]
active: [2] 50 µM

CC[C@H](NC(=O)c1cc(F)ccc1NS(=O)(=O)c1cccc2cccnc12)c1ccccc1
inactive: [1] | [7] | [3] | [4] | [5] | [6]
active: [2] 31.9 µM

CCCCCCCCOc1ccc(C(=O)c2ccccc2)c(O)c1
inactive: [1] | [2] | [7] | [3] | [5] | [6]

c1ccc(C[n+]2cccc3ccccc32)cc1
inactive: [1] | [2] | [5] | [6]

O=C=NCCCCCCN=C=O
inactive: [1] | [3] | [4] | [5] | [6]

O=C(O)c1ccccc1C(=O)OCc1ccccc1
inactive: [1] | [3] | [4] | [5] | [6]

O=C(O)Cn1c(=O)n(Cc2ccc(Br)cc2F)c(=O)c2ccc(Cl)cc21
inactive: [1] | [2] | [3] | [4] | [5] | [6] | [8] | [9] | [10]
active: [6] 49.7 µM

Cc1occc1C(=O)Nc1ccc(C(=O)N2CCC(F)(F)/C(=C\C(=O)N3CCC(N4CCCCC4)CC3)c3ccccc32)cc1
inactive: [1] | [5] | [6]
active: [3] 28.6 µM | [4] 28.3 µM

Cc1cc2c(cc1C(F)(F)F)N(C(=O)Nc1ccc(Oc3cccnc3C)nc1)CC2
active: [2] 19.1 µM | [3] 29.2 µM | [8] 0.495 µM | [9] 0.591 µM
inactive: [1] | [4] | [5] | [6]

COc1ccc2cc(S(=O)(=O)N[C@H](CC(=O)N[C@H](Cc3ccc(CN4[C@H](C)CCC[C@@H]4C)cc3)C(=O)N(C)C(C)C)c3ccc4c(c3)OCO4)ccc2c1
inactive: [5] | [6]
active: [1] 28.6 µM | [2] 11.1 µM | [3] 11.1 µM

CCCCOC(=O)c1ccc(O)cc1
active: [7] 14.6 µM and 16 µM
